Test results published in the supplement of paper PMC6555819.

tested on: VDR:RXRa (NR concentration 270 nM, RXRa partner concentration 90 nM); experiment: PBM binding z-score (relative to random genomic background probes); higher = stronger binding; sequences stand for … in GC…GCGATTGACAGCGTAGAATGAAGG
Experimental: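 Protein-binding microarray (Agilent 4x180K custom design, double-stranded 60-nt probes: 5' GC cap, 34-nt variable region, 24-nt constant primer region; full probe sequence given). Purified or IVT nuclear receptor:RXRα heterodimers (3:1 NR:RXRα, mostly 270:90 nM) or homodimers were incubated for 1 h in PBS with 2% milk and no ligand, then detected with Alexa488 antibodies. Fluorescence from o1-orientation probes (~5 replicates averaged) was converted to z-scores against 500 random hg19 background probes. Variable regions are seed direct-repeat (DR0–DR5) sites, all their single-nucleotide variants and half-site ablations.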

Row | Sequence | PBM binding z-score
1 | CGTCCAAGGTCAGTGAGGTCAGTGAATGCCGAGT | 7.42
2 | CTATGTAGGTTAAGGTGGTCATTCAGTTTGAAAG | 2.29
3 | TCGAGTAGGGTACGGGGGCATTCAGGGATGAAGA | 3.64
4 | GATACAGGGTCAAGGCCAGAATACGCGTATTGAT | 4.05
5 | ATATGTAGGTTAGGGTCATACAGAAAGTAGGGAA | 4.24
6 | CGAACTAGGTCACCAGGACAGTCAAGAGGTTGGA | 2.18
7 | CCTCGGAGGACAACAGGATGTCAGAGCTGCCAGA | -0.45
8 | CGAACTAGGTCAACGACAGTGAATCTCCGCACGC | 1.27
9 | ATCGAATGGTCGTGAGGTGAGTATACAGAAAGGC | -0.0757
10 | CTTAGTTGGTCAGGAGGTCACACACCGGATATGA | 3.78
11 | CGTCCAAGGTCAAAGGTCAGCGAAGAGATGACGG | 6.91
12 | ATTTGTAGGTTATCGGGTCATTCAGTTTGCGCAT | 5.57
13 | CCTTACAGGTCACGAGGTTATAGCACGACGAGCG | 5.04
14 | CGAACTAGGTTAAAGGACAGTGAAAGGCGACGTA | -0.216
15 | TCGAGTAGTTTACGGGGGCATTCAGGGATGAAGA | 3.09
16 | CCGAGTAGGTTACGAGGCGGCATTCAGTGCGAAT | -0.141
17 | CCTAGCAGGCGAGGGTCACTCAAGCATTTCGCTT | 1.59
18 | GCTTACGGGTGAAAGGTTATAGCATGAATAGAAT | 2.17
19 | ATATGTAGGTTAGGGTCCTTCAGAAAGTAGGGAA | 0.818
20 | CGAACTAGGTCACAGGACAGTGAAAGGCGACGTA | 1.61

Row | Sequence | PBM binding z-score
21 | CGAACTATGTCAAGGACAGTGAATCTCCGCACGC | -0.248
22 | CCTACTGGGCCAAGGTCATTGCTCAGTCAAAGCA | 3.19
23 | CAAAATAGGTCAAGGTCAAAGTCGGTTTGTGCCA | 5.51
24 | CCGAGTAGGTTACGAGGGGGCGTTCAGTGCGAAT | 4.72
25 | CGAACTAGGTCACCAGGACAGTGATGAGGTTGGA | 2.17
26 | CTATGTAGGTTAAGGGGGTCTTTCAGTTTGAAAG | 3.93
27 | ACTTGGAGGACAAAGGTCAGAGCTACGCCAGTGA | 3.58
28 | GCTTACGGGTCAAAGGTTAAAGCATGAATAGAAT | 5.38
29 | CAAACTAGGTCAAGAGGTCAAAGGCCGCTTCCCG | 5.83
30 | CGAACTAGGTCACCAGGCCAGTGAAGAGGTTGGA | 1.71
31 | AGTCAAATTTCATCTAGGTAACGTAAGATATGCT | 0.0583
32 | TAGCCTAGGTCATTCAGGGGCCAGTATGGAAAGC | 3.13
33 | ATAGAAAGGTCGAAGGTGAGTATACCCACCCGAA | 2.88
34 | CGAACTAAGTCATCCAGGACAGTGAATACATTGA | 0.524
35 | TCTCGGATGACACGAAAGGTCAGAGCTCGACATC | 2.94
36 | CAAACTAGGTCAAAGGTCAAAGCCGAGCCAACCA | 6.79
37 | CGTCCAAGGTCAACGCTAGGTCAGTGAAAGCATT | 5.09
38 | AGTCCAAGTTCACTAGGTAACGTAAGATTCAGCT | 3.46
39 | GGTACGAGGGCAAAGTTGATAGCATCTGTCGACG | 1.14
40 | GATAGTTGGTCAGTAAAAGGTCACACACCGGTCG | 3.94
